High-throughput results: PubChem, National Center for Advancing Translational Sciences (NCATS)
GLP1R inv ag: acts as inverse agonist at human GLP-1 receptor | Potency, µM (doses to about 38.3 µM), for inactives: top-dose activity change, negative = inhibition, actives largely listed as inhibitors | P43220 | actives 1.6% (n = 410,000) | HEK293 GLP-1R CRE-luciferase, luminescence, 24 h; GLP-1R form is constitutively active; also: % is scaled to controls: 0 for no effect and ±100 for the full control effect; nearly all actives have a fitted effect of over 55% in size
Target sequence (P43220 whole entry, looked up): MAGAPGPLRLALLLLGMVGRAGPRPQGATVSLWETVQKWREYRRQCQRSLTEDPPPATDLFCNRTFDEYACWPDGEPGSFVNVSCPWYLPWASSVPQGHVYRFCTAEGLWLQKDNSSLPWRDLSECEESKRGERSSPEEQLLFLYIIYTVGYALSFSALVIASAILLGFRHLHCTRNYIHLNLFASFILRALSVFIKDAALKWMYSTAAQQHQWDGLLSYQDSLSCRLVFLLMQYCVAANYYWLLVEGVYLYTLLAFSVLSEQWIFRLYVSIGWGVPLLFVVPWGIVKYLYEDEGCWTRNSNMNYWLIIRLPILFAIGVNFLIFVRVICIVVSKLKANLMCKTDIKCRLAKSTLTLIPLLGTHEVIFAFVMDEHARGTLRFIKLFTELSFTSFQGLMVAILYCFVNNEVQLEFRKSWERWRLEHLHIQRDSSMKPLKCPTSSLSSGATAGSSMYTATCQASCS
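Inverse agonism was detected as reduced cAMP-driven luciferase luminescence after 24 h compound treatment. The cells were HEK293 clones expressing constitutively active human GLP-1R with the reporter. Reporter-only and GPR119 cell lines served as counterscreen controls.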
GLP-1R agonist: agonists of human GLP-1 receptor; actives 0.007% (n = 380,000); P43220; HEK293 GLP-1R CRE-luciferase, luminescence, 4-6 h; cells express a hypersensitive GLP-1R form; AID 624172; Potency, µM (series often up to 45.6 µM), for the others: at the top dose activation, most hits filed as activators; also: % of control where 0% means no effect
RORg inh: ROR gamma (mouse) transcription inhibition. actives 5.4% (n = 310,000). AID 2551. Drosophila S2 Gal4-RORgamma UAS-luciferase reporter, 20 h. P51450. Potency, µM (titrated, usually from 53.6 µM), inactives show at the top dose activity change, negative = inhibition, most hits filed as inhibitors; also: % is scaled to controls: 0 for no effect and ±100 for the full control effect; nearly all actives have a fitted effect of over 60% in size
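Stably transfected Drosophila Schneider cells are the test system, with ROR gamma fused to Gal4 and luciferase under UAS control; luminescence is read after 20 hr of 700 uM copper sulfate induction at ambient temperature.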
GLP1R cytotox: cytotoxicity in counter-screen for GLP-1R inverse agonists | HEK293 cAMP-luciferase reporter cells, luminescence, 24 h | Potency, µM (doses to about 38.3 µM), inactives show top-dose activity change, negative = inhibition, most hits filed as inhibitors | actives 0.13% (n = 410,000) | AID 624418;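 also: loss of luciferase light is scored as toxicity; % is scaled to controls: 0 for no effect and ±100 for the full control effect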
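Luminescence readout: signal drop marks cytotoxicity. Plated cells grew 12 h at 37 °C, 5% CO2, received 23 nL compound for 24 h, then got luciferase reagent, read after 12 min at RT.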
Gal4-VP16 FLuc: counter-screen for ROR gamma inhibitors: Gal4-VP16 reporter; actives 3.5% (n = 310,000); Potency, µM (doses to about 53.6 µM), without a hit: at the highest dose activity, negative = inhibition, most hits filed as inhibitors; AID 2546; Drosophila S2 Gal4-VP16 UAS-luciferase, luminescence, 20 h;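 also: Gal4-VP16 expression switched on by copper sulfate through the metallothionein promoter; % is scaled to controls: 0 for no effect and ±100 for the full control effect; nearly all actives have a fitted effect of over 50% in size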
* marks the source's active call; other numbers are inactive results; ? = inconclusive; / = no result given; [ ] = remark or other dose. Most compounds without a hit are left out; they make up all but 5.9% or so of the library. Calls follow the shape of the dose curve; as a rule, active = well fitted curve in the direction sought with a large enough effect; inconclusive = small, poorly fitted or top-dose-only effect, or another doubt; inactive = no such curve, though single readings can be large; an effect the other way counts as inactive or inconclusive. Potency is read from the fitted curve at half-maximal effect.

SMILES	GLP1R inv ag	GLP-1R agonist	RORg inh	GLP1R cytotox	Gal4-VP16 FLuc
COCCNC(=S)N1CCc2cc(OC)c(OC)cc2C1COc1cc(C)cc(C)c1 (stereo unspecified)	?	-4.1%	?	-6.3%	22.4µM*
C=CCC1(c2ccccc2)Oc2ccccc2-c2nc3cc(Cl)c(Cl)cc3nc21 (stereo unspecified)	/	/	-24.1%[10 µM]	/	?
O=C(Cc1ccc(Br)cc1)Nc1cccc(S(=O)(=O)N2CCCCC2)c1	10µM*	2.5%	/	-6.8%	/
CCC1(c2ccc(OC)cc2)NC(=O)N(C)C1=O (stereo unspecified)	/	/	5.3%	/	15.9%
Cc1cc(C)nc(SCC(=O)O)n1	0.0%	-11.0%	-21.3%	-2.2%	-7.7%
CCc1nnc(NC(=O)c2ccc(S(=O)(=O)N(CCOC)CCOC)cc2)o1	-5.0%	-6.0%	2.24µM*	-18.0%	6.31µM*
CC1(C)CC2=C(CO1)C(=S)NC(c1ccccc1)N2CC1CCCO1 (stereo unspecified)	-11.0%	3.8%	15.8µM*	?	?
COC/C=C/C1=CC2=CC(=O)C(C)(OC(=O)c3ccc(Cl)nc3)C(=O)C2=CO1 (stereo unspecified)	/	/	15.0%	/	9.5%
CC1Cc2cc(S(=O)(=O)CCC(=O)Nc3ccc(F)cc3)ccc2N1C(=O)C1CC1 (stereo unspecified)	-14.7%	/	/	-0.3%	/
CCCc1nc2sc3c(N4CCC(C)CC4)ncnc3c2c2c1CCCC2	3.0%	/	/	-3.3%	/
Cc1cc2c(nc1C)CCCCN2C[C@H](C)O/N=C\[C@@H](C)[C@H](OCc1ccccc1)C(C)C	/	/	-13.5%[10 µM]	/	-12.1%[10 µM]
CSC1=NC2(CCN(C(=O)NC3CCCCC3)CC2)N=C1c1ccc(C)c(C)c1	-0.2%	/	/	3.0%	/
COc1cc(Cl)cc(/C=C/c2ccc3cccc(O)c3n2)c1OC	-2.2%	5.7%	5.01µM*	-0.1%	-10.4%
CCOC(=O)C1CCN(Cc2ccc(O)c3ncccc23)CC1	?	-7.0%	2.82µM*	-33.8%	5.01µM*
Fc1ccc(Nc2ncncc2-c2ccoc2)cc1	/	/	-1.3%	/	-0.8%
O=C(NC(=S)NCc1cccnc1)c1ccccc1[N+](=O)[O-]	-23.5%	-13.2%	12.9%	-17.0%	1.6%
CC(=O)/C(=N\Nc1ccc(Cl)cc1Cl)Sc1nnc(-c2ccccc2)n1-c1ccccc1	-15.6%	-3.4%	-26.4%	-1.7%	-24.6%
CCCCCCN1C[C@@H](n2cc(-c3ccc(F)cc3)nn2)[C@H](O)C[C@@H]1c1ccc(OC)cc1	3.16µM*	-1.7%	/	?	/
COc1cccc(C(=O)NC(=S)Nc2ccc(Cl)c(C(=O)O)c2)c1	5.3%	0.0%	-2.5%	-2.4%	-12.4%
O=C(CCC(=O)Nc1ccc(F)cc1)N/N=C/c1cc([N+](=O)[O-])ccc1O	?	0.1%	10µM*	-15.3%	-11.1%
CC(C)(C)CC(=O)OCC(=O)[C@@]12OC(C)(C)O[C@@H]1C[C@H]1[C@@H]3CCC4=CC(=O)C=C[C@]4(C)[C@@]3(F)[C@@H](O)C[C@]12C	/	-2.7%	/	/	/
COc1ccc2c(c1)CCc1sc(NC(=O)c3ccc(C)cc3)nc1-2	-19.5%	-3.0%	0.141µM*	88.8%	1µM*
COc1cccc(/C=N/Nc2nn3cnnc3c3ccccc23)c1O	?	7.2%	1.41µM*	-7.0%	2.82µM*
Cc1cc(-c2ccc(N=Nc3ccc4c(S(=O)(=O)O)cc(S(=O)(=O)O)c(N)c4c3O)c(C)c2)ccc1N=Nc1ccc2c(S(=O)(=O)O)cc(S(=O)(=O)O)c(N)c2c1O	/	-2.9%	?	/	?
O=C(/C(N=Nc1cccc([N+](=O)[O-])c1)=C(/O)c1ccc(Br)cc1)C(F)(F)F	/	/	7.94µM*	/	4.47µM*
SMILES	GLP1R inv ag	GLP-1R agonist	RORg inh	GLP1R cytotox	Gal4-VP16 FLuc
CCOC(=O)N1CCN(S(=O)(=O)c2ccc(C(=O)N(CCN(C)C)c3nc4ccc(Cl)cc4s3)cc2)CC1	8.91µM*	-3.1%	-23.2%	0.0%	-2.1%
CCn1c2ccccc2c2cc(CN3CCN(Cc4ccc(Br)cc4)CC3)ccc21	?	/	/	5.0%	/
COCCCNC(=S)Nc1cc2oc3ccccc3c2cc1OC	?	12.5%	5.62µM*	?	7.08µM*
COC(=O)/C=C1\S/C(=N/N=C/c2ccco2)NC1=O	6.3%	-0.3%	7.08µM*	16.9%	-15.8%[10 µM]
CC(C)N(C(=O)Cn1cc(S(=O)(=O)Cc2ccc(C(F)(F)F)cc2)c2ccccc21)C(C)C	-7.7%	/	/	-12.1%	/
S=C(N/N=C/c1ccccc1Cl)Nc1cccc(Cl)c1Cl	-25.9%	8.6%	0.398µM*	12.9%	11.2µM*
CN(C)C(=O)c1ccc(S(=O)(=O)NCc2ccccc2Cl)s1	-7.1%	/	/	4.7%	/
O=C(O)c1ccc(/C=N/NC(=O)c2cc3ccccc3cc2O)cc1	-8.8%	-30.2%	/	-18.1%	/
C/C(=N\Nc1nc(C)cc(-c2ccccc2)n1)c1ccc(C)o1	?	1.4%	5.01µM*	?	10µM*
CCN(CC)S(=O)(=O)c1ccc(NC(=O)c2cc3ccc4cccnc4c3[nH]2)cc1	-19.6%	/	/	-2.9%	/
Cc1nn(-c2ccccc2)c(C)c1C(=O)NCCc1ccccc1	-5.3%	28.7%	-11.2%	3.3%	-2.3%
O=C(NC(NNc1ccc([N+](=O)[O-])cc1)(C(F)(F)F)C(F)(F)F)c1ccc(Cl)cc1	?	-9.5%	15.8µM*	?	?
COc1cccc(-c2cc(C(=O)Nc3cccc(O)c3)no2)c1	-10.0%	-6.2%	0.891µM*	-7.8%	2.51µM*
CCCCOc1ccc(-c2nc(/C=N/c3nccs3)c(O)o2)cc1	17.6%	-6.6%	?	4.9%	-5.4%
O=C1CC2(CCCC2)CC(=O)N1CCNC[C@H]1COc2ccccc2O1	/	/	13.4%	/	-9.8%
COCCn1c(=O)c(-c2ccc(Cl)cc2)nc2cnc(Nc3ccccc3)nc21	/	/	7.2%	/	-4.0%
O=C(NCCc1ccc(Cl)cc1)c1cnc2sc(N3CCCC3)nn2c1=O	3.2%	/	/	4.0%	/
Cc1cccc(NC(=O)c2ccc(Cl)c(S(=O)(=O)N3CCc4ccccc43)c2)n1	11.2µM*	-1.2%	/	2.9%	/
O=c1c(Cl)c(Cl)cnn1Cc1ccccc1Cl	?	-5.2%	1.12µM*	?	?
COc1cccc(CNC(=O)C(=O)NCC(c2ccc3c(c2)OCO3)N2CCOCC2)c1 (stereo unspecified)	9.7%	/	/	0.8%	/
O=C(/C=C/c1ccc(/C=C/C(=O)Nc2ccc(C3=NCCN3)cc2)cc1)Nc1ccc(C2=NCCN2)cc1	/	/	14.9%	/	-3.6%
COCCCn1c(SCc2ccccc2F)nc2c(sc3ccccc32)c1=O	0.0%	-1.8%	/	-0.2%	/
